Targets with a hit are over-represented here; the source holds about 7,900 in all. About 0.6% of all pairs of compound and target were hits.
Experiments:
Test in all cases: log2 fold change, soluble protein after heating vs DMSO (PISA); higher = thermal stabilisation; K562 cells, 10 uM, 30 min; active = over 0.2 and 3.5 SD of the protein, either way, in both replicates (recomputed)
ZC3H8 = ZC3H8 (UniProt Q8N5P1)
Outline: (§1)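 K562 cells at 2×10^6 cells/mL were given 10 μM compound for 30 min. Aliquots then went through 3 min of heating across 48°C-58°C, were pooled, and were extracted in PBS with 0.5% NP-40 at 4°C, and the supernatant after 21,000xg for 90 min was quantified by TMTpro 16plex LC-MS/MS with channel sums equalised. Thermal stability relative to control samples, from duplicates, is given as log2 fold change.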

ZC3HC1 = ZC3HC1 (UniProt Q86WB0)
Outline: as §1

ZCCHC9 = ZCCHC9 (UniProt Q8N567)
Chain of ZCCHC9 (Q8N567 whole entry, looked up): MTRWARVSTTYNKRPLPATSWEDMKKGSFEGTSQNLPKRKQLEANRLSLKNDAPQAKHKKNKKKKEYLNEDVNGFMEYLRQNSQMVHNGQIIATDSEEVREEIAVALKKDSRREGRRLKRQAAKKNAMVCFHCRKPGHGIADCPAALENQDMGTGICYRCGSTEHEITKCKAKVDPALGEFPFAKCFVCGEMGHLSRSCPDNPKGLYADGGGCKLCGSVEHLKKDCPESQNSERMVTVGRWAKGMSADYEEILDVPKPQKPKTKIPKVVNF
Outline: as §1

ZDHHC17 = ZDHHC17 (UniProt Q8IUH5)
Outline: as §1

ZDHHC20 = ZDHHC20 (UniProt Q5W0Z9)
Chain of ZDHHC20 (Q5W0Z9 whole entry, looked up): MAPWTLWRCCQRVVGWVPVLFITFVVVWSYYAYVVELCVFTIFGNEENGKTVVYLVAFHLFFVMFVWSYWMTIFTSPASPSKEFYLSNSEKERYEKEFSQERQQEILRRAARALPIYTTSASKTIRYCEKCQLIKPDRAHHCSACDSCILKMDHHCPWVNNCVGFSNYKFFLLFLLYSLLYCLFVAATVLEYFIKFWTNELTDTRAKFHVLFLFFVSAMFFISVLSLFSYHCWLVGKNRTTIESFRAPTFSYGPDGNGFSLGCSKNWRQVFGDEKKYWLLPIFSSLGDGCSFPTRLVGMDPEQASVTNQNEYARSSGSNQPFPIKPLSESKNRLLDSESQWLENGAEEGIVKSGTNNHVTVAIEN
Outline: as §1

ZDHHC5 = ZDHHC5 (UniProt Q9C0B5)
Outline: as §1

ZDHHC8 isoform 3 = ZDHHC8 isoform 3 (UniProt Q9ULC8)
Outline: as §1

ZEB2 = ZEB2 (UniProt O60315)
Outline: as §1

ZER1 = ZER1 (UniProt Q7Z7L7)
Chain of ZER1 (Q7Z7L7 whole entry, looked up): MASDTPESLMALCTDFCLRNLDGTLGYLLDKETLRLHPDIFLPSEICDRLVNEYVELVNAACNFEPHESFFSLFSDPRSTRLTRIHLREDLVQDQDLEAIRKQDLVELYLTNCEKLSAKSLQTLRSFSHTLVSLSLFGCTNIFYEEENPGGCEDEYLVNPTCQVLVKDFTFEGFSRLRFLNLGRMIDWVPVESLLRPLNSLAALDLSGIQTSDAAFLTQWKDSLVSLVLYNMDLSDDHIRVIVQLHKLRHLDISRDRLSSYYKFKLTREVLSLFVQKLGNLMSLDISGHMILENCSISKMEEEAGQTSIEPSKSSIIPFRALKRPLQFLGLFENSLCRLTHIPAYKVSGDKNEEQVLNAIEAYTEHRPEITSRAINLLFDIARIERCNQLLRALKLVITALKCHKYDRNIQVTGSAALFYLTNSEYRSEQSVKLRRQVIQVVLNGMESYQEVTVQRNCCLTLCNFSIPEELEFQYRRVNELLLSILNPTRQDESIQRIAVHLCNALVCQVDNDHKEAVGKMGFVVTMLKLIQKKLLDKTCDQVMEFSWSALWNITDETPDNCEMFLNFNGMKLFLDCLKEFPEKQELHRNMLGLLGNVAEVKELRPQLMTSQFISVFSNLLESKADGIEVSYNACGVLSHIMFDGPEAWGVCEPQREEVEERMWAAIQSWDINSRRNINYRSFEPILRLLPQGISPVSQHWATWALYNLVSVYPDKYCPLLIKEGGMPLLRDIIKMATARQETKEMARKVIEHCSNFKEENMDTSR
Outline: as §1

ZFAND5 = ZFAND5 (UniProt O76080)
Chain of ZFAND5 (O76080 whole entry, looked up): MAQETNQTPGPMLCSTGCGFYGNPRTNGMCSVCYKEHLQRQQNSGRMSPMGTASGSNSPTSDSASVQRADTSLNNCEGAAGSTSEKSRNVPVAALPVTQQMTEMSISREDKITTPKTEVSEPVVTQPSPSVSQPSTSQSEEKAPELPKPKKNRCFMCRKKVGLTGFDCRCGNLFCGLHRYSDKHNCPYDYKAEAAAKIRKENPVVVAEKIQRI
Outline: as §1

ZFAND6 = ZFAND6 (UniProt Q6FIF0)
Chain of ZFAND6 (Q6FIF0 whole entry, looked up): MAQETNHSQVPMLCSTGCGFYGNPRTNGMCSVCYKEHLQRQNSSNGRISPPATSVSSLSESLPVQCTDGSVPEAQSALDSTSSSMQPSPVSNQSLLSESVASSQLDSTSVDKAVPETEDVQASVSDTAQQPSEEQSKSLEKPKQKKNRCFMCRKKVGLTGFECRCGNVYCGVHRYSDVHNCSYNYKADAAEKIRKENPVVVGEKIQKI
Outline: as §1

ZFP91 = ZFP91 (UniProt Q96JP5)
Chain of ZFP91 (Q96JP5 whole entry, looked up): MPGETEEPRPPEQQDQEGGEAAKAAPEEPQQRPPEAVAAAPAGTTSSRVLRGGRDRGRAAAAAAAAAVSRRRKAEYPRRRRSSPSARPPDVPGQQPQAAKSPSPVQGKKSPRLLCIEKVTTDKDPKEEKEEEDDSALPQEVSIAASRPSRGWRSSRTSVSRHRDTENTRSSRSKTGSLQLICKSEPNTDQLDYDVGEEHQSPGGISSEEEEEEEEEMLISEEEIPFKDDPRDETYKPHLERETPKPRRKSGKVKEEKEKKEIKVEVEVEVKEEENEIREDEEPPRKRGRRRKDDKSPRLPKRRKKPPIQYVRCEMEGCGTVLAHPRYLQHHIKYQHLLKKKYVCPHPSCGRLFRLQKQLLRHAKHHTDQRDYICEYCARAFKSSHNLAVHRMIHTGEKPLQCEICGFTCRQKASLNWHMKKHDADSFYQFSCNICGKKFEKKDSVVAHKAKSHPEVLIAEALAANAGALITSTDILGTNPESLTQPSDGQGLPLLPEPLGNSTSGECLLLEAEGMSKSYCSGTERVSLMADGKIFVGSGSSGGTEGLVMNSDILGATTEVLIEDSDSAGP
Outline: as §1

ZFPL1 = ZFPL1 (UniProt O95159)
Chain of ZFPL1 (O95159 whole entry, looked up): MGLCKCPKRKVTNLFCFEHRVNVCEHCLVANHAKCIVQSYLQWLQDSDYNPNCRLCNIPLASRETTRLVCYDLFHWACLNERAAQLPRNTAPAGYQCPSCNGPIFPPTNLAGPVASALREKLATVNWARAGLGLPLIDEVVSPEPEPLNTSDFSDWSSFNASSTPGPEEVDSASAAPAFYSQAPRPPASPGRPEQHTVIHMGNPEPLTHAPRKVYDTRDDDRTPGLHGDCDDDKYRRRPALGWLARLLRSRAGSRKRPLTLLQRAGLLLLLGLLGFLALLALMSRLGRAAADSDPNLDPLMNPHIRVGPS
Outline: as §1

ZMAT2 = ZMAT2 (UniProt Q96NC0)
Chain of ZMAT2 (Q96NC0 whole entry, looked up): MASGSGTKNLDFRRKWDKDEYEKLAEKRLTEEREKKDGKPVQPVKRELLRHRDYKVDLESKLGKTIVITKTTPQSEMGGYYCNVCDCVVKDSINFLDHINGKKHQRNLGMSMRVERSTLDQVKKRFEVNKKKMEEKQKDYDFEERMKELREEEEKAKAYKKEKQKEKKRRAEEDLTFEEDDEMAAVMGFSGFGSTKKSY
Outline: as §1

ZMYM1 = ZMYM1 (UniProt Q5SVZ6)
Outline: as §1

ZMYM3 = ZMYM3 (UniProt Q14202)
Chain of ZMYM3 (Q14202 whole entry, looked up): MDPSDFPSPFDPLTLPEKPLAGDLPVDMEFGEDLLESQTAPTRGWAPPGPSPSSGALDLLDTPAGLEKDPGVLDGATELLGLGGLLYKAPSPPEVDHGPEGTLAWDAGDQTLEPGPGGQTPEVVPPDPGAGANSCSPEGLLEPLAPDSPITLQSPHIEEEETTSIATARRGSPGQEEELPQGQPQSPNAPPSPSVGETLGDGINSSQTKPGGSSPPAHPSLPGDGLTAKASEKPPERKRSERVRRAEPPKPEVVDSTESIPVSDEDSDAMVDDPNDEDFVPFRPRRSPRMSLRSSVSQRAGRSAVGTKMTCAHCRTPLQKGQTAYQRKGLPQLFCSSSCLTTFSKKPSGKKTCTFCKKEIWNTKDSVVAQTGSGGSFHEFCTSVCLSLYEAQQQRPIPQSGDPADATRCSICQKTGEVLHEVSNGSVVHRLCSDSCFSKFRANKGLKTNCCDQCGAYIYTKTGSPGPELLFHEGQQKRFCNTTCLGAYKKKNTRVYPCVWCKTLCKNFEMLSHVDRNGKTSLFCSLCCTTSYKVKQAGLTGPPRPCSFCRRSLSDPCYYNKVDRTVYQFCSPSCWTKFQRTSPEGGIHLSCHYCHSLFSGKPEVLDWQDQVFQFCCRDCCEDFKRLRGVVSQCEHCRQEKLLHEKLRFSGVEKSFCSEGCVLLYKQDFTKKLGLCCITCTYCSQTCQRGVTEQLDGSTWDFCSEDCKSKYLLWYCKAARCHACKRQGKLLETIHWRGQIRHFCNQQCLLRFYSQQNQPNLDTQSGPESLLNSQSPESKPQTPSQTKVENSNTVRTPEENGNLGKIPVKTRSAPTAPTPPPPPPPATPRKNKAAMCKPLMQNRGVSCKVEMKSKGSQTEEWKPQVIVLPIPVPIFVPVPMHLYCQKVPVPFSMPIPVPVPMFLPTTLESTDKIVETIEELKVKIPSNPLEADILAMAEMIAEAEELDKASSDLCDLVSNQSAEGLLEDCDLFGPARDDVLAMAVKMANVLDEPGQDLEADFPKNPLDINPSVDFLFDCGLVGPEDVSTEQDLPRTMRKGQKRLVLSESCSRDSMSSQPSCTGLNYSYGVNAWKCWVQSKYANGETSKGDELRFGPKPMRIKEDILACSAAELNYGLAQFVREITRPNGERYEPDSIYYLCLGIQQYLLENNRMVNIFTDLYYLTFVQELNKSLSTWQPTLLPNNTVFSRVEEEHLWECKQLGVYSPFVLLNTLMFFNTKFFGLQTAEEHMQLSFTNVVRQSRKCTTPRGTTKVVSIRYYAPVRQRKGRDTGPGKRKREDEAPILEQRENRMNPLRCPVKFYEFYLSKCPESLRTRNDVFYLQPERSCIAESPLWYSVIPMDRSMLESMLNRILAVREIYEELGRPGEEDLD
Outline: as §1

ZNF143 = ZNF143 (UniProt P52747)
Chain of ZNF143 (P52747 whole entry, looked up): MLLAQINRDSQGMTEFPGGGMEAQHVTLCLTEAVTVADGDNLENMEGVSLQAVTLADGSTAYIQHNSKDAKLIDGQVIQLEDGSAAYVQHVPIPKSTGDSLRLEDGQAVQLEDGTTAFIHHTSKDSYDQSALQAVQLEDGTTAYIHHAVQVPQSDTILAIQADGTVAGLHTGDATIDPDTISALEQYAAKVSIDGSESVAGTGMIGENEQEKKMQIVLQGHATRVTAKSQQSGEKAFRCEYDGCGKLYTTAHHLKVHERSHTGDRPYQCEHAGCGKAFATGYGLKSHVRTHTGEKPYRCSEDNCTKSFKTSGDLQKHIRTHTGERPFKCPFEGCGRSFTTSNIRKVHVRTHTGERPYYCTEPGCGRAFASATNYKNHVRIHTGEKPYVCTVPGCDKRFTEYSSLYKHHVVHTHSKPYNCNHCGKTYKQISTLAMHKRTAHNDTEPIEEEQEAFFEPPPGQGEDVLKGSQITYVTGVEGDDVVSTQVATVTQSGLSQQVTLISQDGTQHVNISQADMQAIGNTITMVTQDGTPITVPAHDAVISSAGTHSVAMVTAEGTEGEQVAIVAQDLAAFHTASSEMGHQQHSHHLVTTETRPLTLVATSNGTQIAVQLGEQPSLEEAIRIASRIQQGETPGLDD
Outline: as §1

ZDHHC7 isoform 2 = ZDHHC7 isoform 2 (UniProt Q9NXF8)
Outline: as §1

Measured: log2 fold change

CCN(CCCOc1ccc2c(Nc3cc(CC(=O)Nc4cccc(F)c4)[nH]n3)ncnc2c1)CCOP(=O)(O)O [barasertib]
inactive: ZC3H8 -0.075 | ZC3HC1 0.108 | ZCCHC9 -0.094 | ZDHHC17 0.067 | ZDHHC20 0.022 | ZDHHC5 -0.001 | ZDHHC8 isoform 3 0.028 | ZEB2 0.117 | ZER1 0.034 | ZFAND5 -0.013 | ZFAND6 0.04 | ZFP91 -0.105 | ZFPL1 -0.032 | ZMAT2 -0.047 | ZMYM1 0.022 | ZMYM3 -0.076 | ZNF143 0.01

Cc1nc(Nc2ncc(C(=O)Nc3c(C)cccc3Cl)s2)cc(N2CCN(CCO)CC2)n1 [dasatinib]
inactive: ZC3H8 0.123 | ZC3HC1 -0.214 | ZDHHC17 -0.002 | ZDHHC20 -0.163 | ZDHHC5 0.019 | ZDHHC7 isoform 2 -0.063 | ZDHHC8 isoform 3 -0.112 | ZEB2 -0.226 | ZER1 -0.033 | ZFAND5 0.082 | ZFAND6 0.03 | ZFP91 0.009 | ZFPL1 0.04 | ZMAT2 0.042 | ZMYM1 -0.045 | ZMYM3 0.047 | ZNF143 -0.007

FC(F)(F)c1ccc(/C=C/c2nc(COc3ccc(CCCCn4ccnn4)cc3)co2)cc1 [mubritinib]
inactive: ZC3H8 -0.102 | ZC3HC1 -0.049 | ZCCHC9 -0.087 | ZDHHC17 0.051 | ZDHHC20 0.03 | ZDHHC5 0.025 | ZEB2 -0.114 | ZER1 0.044 | ZFAND5 0.099 | ZFAND6 0.017 | ZFP91 -0.076 | ZFPL1 -0.007 | ZMAT2 0.049 | ZMYM1 -0.081 | ZMYM3 -0.072 | ZNF143 0.094

C=CC(=O)N1CCC[C@@H](n2nc(-c3ccc(Oc4ccccc4)cc3)c3c(N)ncnc32)C1 [ibrutinib]
inactive: ZC3H8 0.03 | ZC3HC1 -0.041 | ZCCHC9 0.06 | ZDHHC17 -0.029 | ZDHHC20 -0.004 | ZDHHC5 0.02 | ZDHHC8 isoform 3 0.043 | ZEB2 0.029 | ZER1 0.001 | ZFAND5 0.03 | ZFAND6 0.006 | ZFP91 0 | ZFPL1 0.087 | ZMAT2 0.025 | ZMYM1 0.066 | ZMYM3 0.03 | ZNF143 0.01

O=C1NC(=O)/C(=C\c2ccc3nccnc3c2)S1
inactive: ZC3H8 0.044 | ZC3HC1 0.021 | ZCCHC9 -0.015 | ZDHHC17 0.11 | ZDHHC20 0.095 | ZDHHC5 0.007 | ZDHHC8 isoform 3 -0.002 | ZEB2 -0.177 | ZER1 0.031 | ZFAND5 -0.017 | ZFAND6 0.007 | ZFP91 0.051 | ZFPL1 0.021 | ZMAT2 -0.015 | ZMYM1 0.005 | ZMYM3 0.079 | ZNF143 0.045

CC(C)C[C@@H](C=O)NC(=O)[C@H](CC(C)C)NC(=O)[C@H](CC(C)C)NC(=O)OCc1ccccc1
inactive: ZC3H8 0.045 | ZC3HC1 -0.101 | ZCCHC9 0.305 | ZDHHC17 -0.057 | ZDHHC20 -0.153 | ZDHHC5 -0.029 | ZDHHC7 isoform 2 -0.069 | ZEB2 0.131 | ZER1 0.039 | ZFAND5 0.007 | ZFAND6 0.119 | ZFP91 0 | ZFPL1 0.038 | ZMAT2 0.049 | ZMYM1 0.006 | ZMYM3 0.09 | ZNF143 -0.119

O=C1c2ccccc2-c2n[nH]c3cccc1c23
inactive: ZC3H8 -0.001 | ZC3HC1 -0.032 | ZCCHC9 -0.009 | ZDHHC17 -0.021 | ZDHHC20 -0.044 | ZDHHC5 -0.054 | ZDHHC7 isoform 2 0.01 | ZER1 -0.009 | ZFAND5 -0.055 | ZFAND6 -0.055 | ZFP91 -0.004 | ZFPL1 -0.055 | ZMAT2 0.018 | ZMYM1 0.001 | ZMYM3 -0.093 | ZNF143 -0.077

CNc1nc(-c2ccc3c(N)n[nH]c3c2)cc(N2C[C@@H](C(=O)NC3CCCCC3)CC[C@H]2C)n1
inactive: ZC3H8 0.012 | ZC3HC1 0.104 | ZDHHC17 0.017 | ZDHHC20 0.121 | ZDHHC5 0.011 | ZDHHC7 isoform 2 -0.03 | ZDHHC8 isoform 3 0 | ZEB2 -0.09 | ZER1 -0.245 | ZFAND5 -0.072 | ZFAND6 -0.017 | ZFP91 -0.007 | ZFPL1 -0.031 | ZMAT2 -0.058 | ZMYM1 -0.021 | ZMYM3 -0.004 | ZNF143 -0.118

CN1CC[C@H](c2c(O)cc(O)c3c(=O)cc(-c4ccccc4Cl)oc23)[C@H](O)C1 [alvocidib]
inactive: ZC3H8 0.189 | ZC3HC1 -0.318 | ZCCHC9 0.321 | ZDHHC17 -0.027 | ZDHHC20 -0.016 | ZDHHC5 -0.038 | ZDHHC7 isoform 2 0.077 | ZER1 -0.131 | ZFAND5 0.041 | ZFAND6 0.028 | ZFP91 0.108 | ZFPL1 -0.038 | ZMAT2 0.047 | ZMYM1 0.016 | ZMYM3 0.14 | ZNF143 -0.125

C/C(=N\NC(=O)c1cccc(S(=O)(=O)N2CCOCC2)c1)c1cc(Cl)ccc1O
inactive: ZC3H8 -0.128 | ZC3HC1 0.199 | ZCCHC9 -0.224 | ZDHHC17 -0.004 | ZDHHC20 -0.048 | ZDHHC5 0.003 | ZDHHC7 isoform 2 0.057 | ZER1 0.019 | ZFAND5 -0.018 | ZFAND6 -0.075 | ZFP91 -0.069 | ZFPL1 0.099 | ZMAT2 0.001 | ZMYM1 -0.174 | ZMYM3 -0.004 | ZNF143 0.127

Cc1cc(SCc2sc(-c3ccc(C(F)(F)F)cc3)nc2C)ccc1OCC(=O)O
inactive: ZC3H8 -0.039 | ZC3HC1 0.199 | ZDHHC17 -0.04 | ZDHHC20 -0.249 | ZDHHC5 -0.03 | ZDHHC7 isoform 2 -0.075 | ZDHHC8 isoform 3 0.031 | ZEB2 0.089 | ZER1 0.055 | ZFAND5 -0.079 | ZFAND6 -0.038 | ZFP91 0.042 | ZFPL1 0.025 | ZMAT2 -0.048 | ZMYM1 0.032 | ZMYM3 -0.011 | ZNF143 0.028

Oc1cc(-c2nc(-c3ccccc3)[nH]c2-c2ccncc2)ccc1Cl
inactive: ZC3H8 -0.076 | ZC3HC1 0.024 | ZCCHC9 -0.271 | ZDHHC17 0.002 | ZDHHC20 -0.232 | ZDHHC5 0.01 | ZDHHC7 isoform 2 0.026 | ZEB2 -0.053 | ZER1 0.012 | ZFAND5 -0.024 | ZFAND6 -0.006 | ZFP91 -0.06 | ZFPL1 -0.119 | ZMAT2 -0.042 | ZMYM1 -0.101 | ZMYM3 -0.033 | ZNF143 0.093
